{"source": "the supplement of paper PMC10338343", "note": "± gives the standard deviation."}
{"test_system": "EfPiwi piRISC loaded with L1MC piRNA (26 nt)", "assay": "pre-steady-state target cleavage rate (min^-1); auxiliary factor: none (no Gtsf1); guide: L1MC piRNA 5'p-UAACUAAAUACUAUGCAAGCUGUAGG; MIWI and MILI are mouse PIWI proteins and EfPiwi is from a freshwater sponge; tags in brackets are library labels; higher = faster piRNA-guided slicing of the target", "experimental": "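Cleave-'n-Seq: a library of target RNAs (target site in constant flanks) at […] was incubated with 1 nM active freshwater sponge Ephydatia fluviatilis Piwi piRISC (synthetic 5'-monophosphorylated piRNA guide) with or without 500 nM EmGtsf1 at 33 °C for 1 min to 16 h. Uncleaved targets were sequenced and the pooled three trials fitted to a burst-and-steady-state model to give the pre-steady-state cleavage rate (min^-1). Sequence is the target site only. Fits with R² ≤ 0 are excluded.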"}
{"sequence": "UCCUCCUACACCUUCCAUAGUAUUUAGUUA", "pre-steady-state target cleavage rate": "< 0.0001"}
{"sequence": "UCCUGGAACAGCUUGCAUUCUAUUUACAAA", "pre-steady-state target cleavage rate": "< 0.0001"}
{"sequence": "UCCUGGAUGUCGAACGUAUGAAUUUAGAUA", "pre-steady-state target cleavage rate": "< 0.0001"}
{"sequence": "UCCUGCUACAGCUUGCAAUCUAUUUUCAAA", "pre-steady-state target cleavage rate": "< 0.0001"}
{"sequence": "UCCUGGAUGUCGAACGUUAAUAUUUAGUUA", "pre-steady-state target cleavage rate": "< 0.0001"}
{"sequence": "UCCUGGAUGUCCUUGCAAUCAUAAAUCAAA [g14:g19:cont:t1A]", "pre-steady-state target cleavage rate": "< 0.0001"}
{"sequence": "UCCUGGAUGAGCUUGCAAAGUAUAUAGUUA", "pre-steady-state target cleavage rate": "< 0.0001"}
{"sequence": "UCCUGGAUCAGCUUGCAUAGUAUUUACGUUA", "pre-steady-state target cleavage rate": "0.011 ± 0.006"}
{"sequence": "UCCUGGUACAGCUUGGUAAGUAUUUACAAA", "pre-steady-state target cleavage rate": "< 0.0001"}
{"sequence": "UCCUGGAUGAGCUUGCAUAGUACUUAGUUA", "pre-steady-state target cleavage rate": "0.00448 ± 0.0039"}
{"sequence": "UCCUCCUACAGGAAGCAUAGUAUUUACAAA", "pre-steady-state target cleavage rate": "< 0.0001"}
{"sequence": "UCCUGGAUGUCGAAGGAUAGUAUUUUGUUA", "pre-steady-state target cleavage rate": "< 0.0001"}
{"sequence": "UCCUGGAUGUCGAAGCAUAGUAUAUACUUA", "pre-steady-state target cleavage rate": "< 0.0001"}
{"sequence": "UCCUGGAUGUCGAACGUAUGAUUUAGUUA", "pre-steady-state target cleavage rate": "< 0.0001"}
{"sequence": "UCCUGGAACUCGUUGCAUAGUAUUUAGUUA", "pre-steady-state target cleavage rate": "< 0.0001"}
{"sequence": "UCCUGGAUGUCGUUCCAUAGUAUAUAGUUA", "pre-steady-state target cleavage rate": "< 0.0001"}
{"sequence": "UCCUGGAUGUGCUUGCGUAGUAUUUAGUUA", "pre-steady-state target cleavage rate": "0.00427 ± 0.0042"}
{"sequence": "UCCUGGAUCAGCUUGCAUAGUAGUUUAGUUA", "pre-steady-state target cleavage rate": "0.011 ± 0.0045"}
{"sequence": "UCCUGGAUGAGCUUGCAUAGUAAUUAGAAA", "pre-steady-state target cleavage rate": "< 0.0001"}
{"sequence": "UCCUGGAUGUCGUUGAAUAGUAUUUAGUUA", "pre-steady-state target cleavage rate": "< 0.0001"}
{"sequence": "UCCUGGAUGUCCUUGCAUACAAUUUAGUUA", "pre-steady-state target cleavage rate": "< 0.0001"}
{"sequence": "UCCUGGAUGUCGAACGUUAGAAUUUUGUUA", "pre-steady-state target cleavage rate": "< 0.0001"}
{"sequence": "UCCUGGAUGUCGAACGAUAGUAUUUAGAAA [g4:g14:cont:t1A]", "pre-steady-state target cleavage rate": "< 0.0001"}
{"sequence": "UCCUGGAUGUCGAACGUAUGUAUAUUAGUUA", "pre-steady-state target cleavage rate": "< 0.0001"}
{"sequence": "UCCUGGAUGUCGAAGCAUAGUAUUUAGUUU [g2:g16:cont:t1U]", "pre-steady-state target cleavage rate": "< 0.0001"}
{"sequence": "UCCUGGAUGAGCUUGCAUAGAUUUUAGUAA", "pre-steady-state target cleavage rate": "< 0.0001"}
{"sequence": "UCCUGGAUGUCGUUGCAUAGUAUAUAGAUA", "pre-steady-state target cleavage rate": "< 0.0001"}
{"sequence": "UCCUGCUAGAGCUUGCAUAGUAUUUAGAAA", "pre-steady-state target cleavage rate": "< 0.0001"}
{"sequence": "UCCUGGAUGUCGUUCAUAGUAUUUAGUUA", "pre-steady-state target cleavage rate": "< 0.0001"}
{"sequence": "UCCUGGAAGAGCUUGCAUACUAUUUAGUUA", "pre-steady-state target cleavage rate": "0.00581 ± 0.0041"}
{"sequence": "UCCUGGAACAGCUUCCAUAGUAUUUACUUA", "pre-steady-state target cleavage rate": "< 0.0001"}
{"sequence": "UCCUGGAUGUCGAACGAUAAUAUUUAGUUA", "pre-steady-state target cleavage rate": "< 0.0001"}
{"sequence": "UCCUGGAUCAGCUUGGAUACUAUUUAGUUA", "pre-steady-state target cleavage rate": "< 0.0001"}
{"sequence": "UCCUGGUUCUGCUUGCAUAGUAUUUAGUUA", "pre-steady-state target cleavage rate": "0.00563 ± 0.0047"}
{"sequence": "UCCUGGGACAGCUUGCAUAGUAUUUAGUUA", "pre-steady-state target cleavage rate": "0.00525 ± 0.0051"}
{"sequence": "UCCUGGAUGUCCUUGCAAAGUAAUUAGUUA", "pre-steady-state target cleavage rate": "< 0.0001"}
{"sequence": "UCCUGCUACAGCUUGCAUAGAAUUUUCAAA", "pre-steady-state target cleavage rate": "< 0.0001"}
{"sequence": "UCCUGGAUCAGCUUGCAUAGUAUUUUAGUUA", "pre-steady-state target cleavage rate": "0.0111 ± 0.0065"}
{"sequence": "UCCUGGAUGUGCUUGCAAAGUAUUUUGUUA", "pre-steady-state target cleavage rate": "< 0.0001"}
{"sequence": "UCCUGGAUGUGCUUGCAUAGUAUCUUAGUUA", "pre-steady-state target cleavage rate": "0.0107 ± 0.0064"}
